Data reported in PubChem BioAssay (NCATS).
Results filed as inconclusive are left out. Calls of active or inactive are those of the source. Calls come from the whole dose curve; as a rule, active = well fitted curve in the direction sought with a large enough effect; inconclusive = small, poorly fitted or top-dose-only effect, or another doubt; inactive = no such curve, though single readings can be large; an effect the other way counts as inactive or inconclusive.

Key:
HeLa = assay: Primary qHTS to identify gynecologic anti-cancer compounds using libraries of approved drugs and bioactive compounds (AID 1345084); conditions: Gynecologic cancer cell panel viability, ATPlite luminescence, 48 h; series mostly up to 57.5 µM; note: nearly all actives have a fitted effect of over 55% in size
In short: (§1)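 Cells, 1,000 per well, were allowed to settle for 16 h at 37 C before compound addition. Five concentrations were tested for 48 h, and viability was read by ATPlite luminescence after 15 min at room temperature.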

Hek293T = assay: as above; conditions: Gynecologic cancer cell panel viability, ATPlite luminescence, 48 h, control line for the selectivity index; series mostly up to 57.5 µM
In short: as §1

JEG-3 = assay: as above; conditions: Gynecologic cancer cell panel viability, ATPlite luminescence, 48 h; series mostly up to 57.5 µM
In short: as §1

OV90 = assay: as above; conditions: Gynecologic cancer cell panel viability, ATPlite luminescence, 48 h; series mostly up to 57.5 µM
In short: as §1

Tov-21-G = assay: as above; conditions: Gynecologic cancer cell panel viability, ATPlite luminescence, 48 h; series mostly up to 57.5 µM
In short: as §1

Tov112D = assay: as above; conditions: Gynecologic cancer cell panel viability, ATPlite luminescence, 48 h; series mostly up to 57.5 µM
In short: as §1

[1] = Drug repurposing screens with cells derived from glioblastoma tumor samples (AID 1345199); conditions: GBM patient neurospheres viability, ATP luminescence, 48 h; Potency: tumour line A unless noted; series mostly up to 45.9 µM; note: nearly all actives have a fitted effect of over 40% in size
In short: (§2)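 Four patient lines of CD133+ GBM neurospheres were screened at several concentrations; hits were retested in those lines plus three slower-growing GBM lines, using 48-hour treatment and ATP-based viability.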

PA-1 = assay: Primary qHTS to identify gynecologic anti-cancer compounds using libraries of approved drugs and bioactive compounds (AID 1345084); conditions: Gynecologic cancer cell panel viability, ATPlite luminescence, 48 h; series mostly up to 57.5 µM; note: nearly all actives have a fitted effect of over 55% in size
In short: as §1

SKOV3 = assay: as above; conditions: Gynecologic cancer cell panel viability, ATPlite luminescence, 48 h; series mostly up to 57.5 µM
In short: as §1

astro = assay: Drug repurposing screens with cells derived from glioblastoma tumor samples (AID 1345199); conditions: viability, ATP luminescence, 48 h; series mostly up to 45.9 µM; note: nearly all actives have a fitted effect of over 40% in size
In short: as §2

Measured: Potency

CC(C)(C)NC[C@H](O)c1ccc(O)cc1Cl
not listed: PA-1 | SKOV3 | astro
inactive: all other assays above

O=S(=O)(c1ccc(Cl)cc1)c1ccc(Cl)cc1
not listed: OV90 | SKOV3 | astro
inactive: all other assays above

Fc1cc(Br)ccc1CBr
not listed: [1] | SKOV3 | astro
inactive: all other assays above

COCCOCCO
not listed: OV90 | astro
inactive: all other assays above

CC1(C)CC/C(=C/c2ccc(Cl)cc2)C1(O)Cn1cncn1 (centres undefined)
not listed: OV90 | [1] | astro
inactive: all other assays above

O=C(O)CCCOc1ccc(Cl)cc1Cl
not listed: SKOV3 | astro
inactive: all other assays above

Nc1c(Cl)c(Cl)c(Cl)c(Cl)c1Cl
not listed: SKOV3
inactive: all other assays above

CCCCCCCCc1ccc(O)cc1
not listed: Tov-21-G | PA-1
inactive: all other assays above

CCC(=O)O[C@@H]1C=C2CCC3C(CCC4(C)C3CC[C@@H]4OC(=O)CC)C2CC1 (some centres undefined)
not listed: OV90 | [1] | astro
inactive: all other assays above

C=CCC1=C(C)C(OC(=O)C2C(C=C(C)C)C2(C)C)CC1=O (centres undefined)
inactive: HeLa | Hek293T | JEG-3 | OV90 | Tov-21-G | Tov112D

OCCCBr
not listed: PA-1 | SKOV3 | astro
inactive: all other assays above

CS(=O)(=O)c1ccc(C(=O)C2C(=O)CCCC2=O)c([N+](=O)[O-])c1
inactive: all assays above

CC(=O)Nc1ccc(OC[C@](C)(O)C(=O)Nc2ccc([N+](=O)[O-])c(C(F)(F)F)c2)cc1
not listed: Tov-21-G | [1] | astro
inactive: all other assays above

Cc1cc(O)ccc1Cl
not listed: OV90 | astro
inactive: all other assays above

O=C(N[C@@H](COc1ccc2[nH]c(=O)[nH]c2c1)c1ccccc1)c1cccn(Cc2ccc(F)c(F)c2)c1=O
not listed: [1] | SKOV3 | astro
inactive: all other assays above

Nc1ccc(Cl)cc1
not listed: OV90 | astro
inactive: all other assays above

CCCCOC(=O)c1ccccc1C(=O)OCc1ccccc1
not listed: OV90 | SKOV3 | astro
inactive: all other assays above

O=[N+]([O-])c1ccc([As](=O)(O)O)cc1
not listed: PA-1 | astro
inactive: all other assays above

C1CCC(NC2CCCCC2)CC1
inactive: all assays above

c1cc2ccc3cccc4ccc(c1)c2c34
not listed: Tov112D | astro
inactive: all other assays above
